This is an account of results in PubChem BioAssay (NCATS).

Records with an inconclusive call do not appear. Activity calls are given as the source filed them. Unless noted, calls follow the shape of the full dose curve.

Test [1] is described as follows: Natriuretic polypeptide receptor (hNpr1) antagonism - Pilot counterscreen GloSensor control cell line (AID 1347045). Also: series mostly up to about 38 µM. The gist of the method:
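HEK293 cells carrying the GloSensor cGMP sensor (GIP/pGS-40F) were loaded with 2% GloSensor reagent for 2 h, exposed to compounds for 30 min, and then stimulated with 50 uM sodium nitroprusside for 20 min at room temperature.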
Background: A counterscreen serves to expose hits that act by an unwanted route or on another target.

Test [2] addresses Atrial natriuretic peptide receptor 1 (Homo sapiens) (UniProt P16066). In words: Natriuretic polypeptide receptor (hNpr1) antagonism - Pilot screen (AID 1347049).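 Also: agonist-evoked cGMP luminescence read 20 min after hNppA addition; series mostly up to about 58 µM.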 The gist of the method: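 Readout is cGMP-driven firefly luciferase luminescence in HEK293 cells carrying hNpr1 and a PDE5-domain GloSensor, read before and 20 min after 0.1 nM hNppA stimulation. Cells had 2% substrate reagent for 2 h and test compound for 30 min.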

Test [3] addresses Atrial natriuretic peptide receptor 2 (Homo sapiens) (UniProt P20594). Put plainly: Natriuretic polypeptide receptor (hNpr2) antagonism - Pilot subtype selectivity assay (AID 1347050). The gist of the method:
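Pilot selectivity screen against hNpr2: HEK293 cGMP-sensor cells are treated with LOPAC1280 compounds, then with hNppC peptide at 1 nM final. The cGMP-driven luminescence change over 20 min at room temperature is the read-out.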

Test [4] can be described thus: NS1 protein of Zika virus - qHTS assay to identify small molecule inhibitors in human HEK 293 cells (AID 1347053; active = well fitted curve in the direction sought with a large enough effect; an effect the other way counts as inactive or inconclusive; also: series mostly up to about 46 µM; nearly all actives have a fitted effect of over 55% in size). In short, it runs like this:
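Inhibition of NS1 expression was scored in HEK 293 cells given compound 1 h ahead of MR766 virus (MOI = 0.5). Following 24 h at 37 C, two anti-NS1 antibodies generated a TR-FRET signal, scaled between uninfected and infected controls.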
On the technique in general: In qHTS, concentration-response curves come from the screen itself.

Test [5] has as its target T1, Tyrosine-protein phosphatase non-receptor type substrate 1 (Homo sapiens) + Leukocyte surface antigen CD47 (Homo sapiens) (UniProt P78324+Q08722). Put plainly: CD47-SIRPalpha protein protein interaction - LANCE assay qHTS validation (AID 1347057; active = well fitted curve in the direction sought with a large enough effect in the signal ratio, with a control signal flat, not every such curve was filed as active; the % refers to the signal ratio; also: series mostly up to about 38 µM). In short, it runs like this: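 First, His-tagged CD47 and Eu-labelled anti-His antibody met the compound for 30 min; next, site-specifically biotinylated SIRPalpha was added for 30 min; finally streptavidin-APC was added before reading the TR-FRET ratio.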

Test [6] addresses T1, Tyrosine-protein phosphatase non-receptor type substrate 1 (Homo sapiens) + Leukocyte surface antigen CD47 (Homo sapiens). In words: CD47-SIRPalpha protein protein interaction - HTRF assay qHTS validation (AID 1347058; active = well fitted curve in the direction sought with a large enough effect in the signal ratio, not every such curve was filed as active; the % refers to the signal ratio;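 also: recombinant soluble extracellular CD47 with His tag and biotinylated SIRPalpha domains; series mostly up to about 38 µM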). The gist of the method: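 TR-FRET read (Ch1/Ch2 ratio) of soluble extracellular CD47 and Avi-biotinylated SIRPalpha domains in PBS pH 7.4 with 0.05% IGEPAL; 7-point compound titration. Sequential 30 min room-temperature steps; non-biotinylated SIRPalpha as control inhibitor.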
Background: TR-FRET usually uses a lanthanide donor and a delayed reading to cut background.

For test [7] the target is unchanged. In words: CD47-SIRPalpha protein protein interaction - Alpha assay qHTS validation (AID 1347059; active = well fitted curve in the direction sought with a large enough effect; an effect the other way counts as inactive or inconclusive;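 also: bead proximity luminescence from CD47 binding SIRPalpha after compound preincubation with SIRPalpha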). The gist of the method: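 Binding is measured by AlphaScreen proximity: Ni-NTA acceptor beads capture His-CD47, streptavidin donor beads capture biotin-SIRPalpha. Each of three additions (SIRPalpha with compound, CD47, beads) incubates 30 min at room temperature protected from light.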

The target in test [8] is Parathyroid hormone/parathyroid hormone-related peptide receptor (Homo sapiens) (UniProt Q03431). In words: qHTS for PTHR1 Agonists: Optimization Screen against the NCGC LOPAC library (AID 1347079; active = well fitted curve in the direction sought with a large enough effect; an effect the other way counts as inactive or inconclusive;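 also: GloSensor cAMP luminescence in HEK-293 GP2 cells expressing human PTHR1 with IBMX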). In short, it runs like this: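 Compounds were tested across a qHTS titration. PTHR1-expressing GP2 cells report cAMP rises via GloSensor luminescence after 1 hr compound exposure at 37C with IBMX present.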

A short description of test [9]: qHTS for Inhibitors of the Functional Ribonucleoprotein Complex (vRNP) of Lassa (LASV) Arenavirus: LASV Primary Screen - GLuc reporter signal (AID 1347082; calls by dose curve; tested in HEK293 reporter line; also: series mostly up to about 57 µM; nearly all actives have a fitted effect of over 60% in size).
The nature of test [10]: qHTS for Inhibitors of the Functional Ribonucleoprotein Complex (vRNP) of Lassa (LASV) Arenavirus: Viability assay - alamar blue signal for LASV Primary Screen (AID 1347083; calls by dose curve; tested in HEK293 reporter line; also: series mostly up to about 57 µM; nearly all actives have a fitted effect of over 80% in size).
Test [11] is described as follows: qHTS for Inhibitors of the Functional Ribonucleoprotein Complex (vRNP) of Lymphocytic Choriomeningitis Arenaviruses (LCMV): Viability assay - alamar blue signal for LCMV Primary Screen (AID 1347085; calls by dose curve; tested in HEK293 reporter line; also: series mostly up to about 57 µM; nearly all actives have a fitted effect of over 80% in size).
Test [12] concerns the target Nucleoprotein (Lymphocytic choriomeningitis virus (strain Armstrong)) (UniProt P09992). In words: qHTS for Inhibitors of the Functional Ribonucleoprotein Complex (vRNP) of Lymphocytic Choriomeningitis Arenaviruses (LCMV): LCMV Primary Screen - GLuc reporter signal (AID 1347086). Also: series mostly up to about 57 µM; nearly all actives have a fitted effect of over 70% in size.
Test [13] can be described thus: P-glycoprotein substrates identified in KB-8-5-11 adenocarcinoma cell line, qHTS therapeutic library screen (AID 1346987; active = well fitted curve in the direction sought with a large enough effect; an effect the other way counts as inactive or inconclusive; also: nearly all actives have a fitted effect of over 65% in size; also: potency is read from the fitted curve at half-maximal effect). In short, it runs like this: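 KB-8-5-11: colchicine-selected sub-line of KB-3-1 over-expressing P-gp; assay medium lacked colchicine. 72 h drug exposure at 37 degree C, CellTiter-Glo.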

Nucleoprotein (Lymphocytic choriomeningitis virus (strain Armstrong)), sequence (P09992 whole entry, looked up): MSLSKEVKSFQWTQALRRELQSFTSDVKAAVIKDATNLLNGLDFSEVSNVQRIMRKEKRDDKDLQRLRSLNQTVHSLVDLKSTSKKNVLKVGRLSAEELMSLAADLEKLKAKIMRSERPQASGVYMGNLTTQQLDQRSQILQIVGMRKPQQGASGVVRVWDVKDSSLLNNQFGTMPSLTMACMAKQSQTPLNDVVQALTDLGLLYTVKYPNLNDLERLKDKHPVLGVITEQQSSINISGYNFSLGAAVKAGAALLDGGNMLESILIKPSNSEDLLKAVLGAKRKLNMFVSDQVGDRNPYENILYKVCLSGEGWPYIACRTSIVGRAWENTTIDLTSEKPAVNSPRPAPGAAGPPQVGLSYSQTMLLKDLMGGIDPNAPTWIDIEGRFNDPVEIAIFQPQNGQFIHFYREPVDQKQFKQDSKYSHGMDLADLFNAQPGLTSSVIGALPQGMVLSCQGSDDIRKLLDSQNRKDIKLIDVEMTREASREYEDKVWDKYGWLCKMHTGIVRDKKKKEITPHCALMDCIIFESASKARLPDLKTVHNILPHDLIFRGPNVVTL
Atrial natriuretic peptide receptor 2 (Homo sapiens), sequence (P20594 whole entry, looked up): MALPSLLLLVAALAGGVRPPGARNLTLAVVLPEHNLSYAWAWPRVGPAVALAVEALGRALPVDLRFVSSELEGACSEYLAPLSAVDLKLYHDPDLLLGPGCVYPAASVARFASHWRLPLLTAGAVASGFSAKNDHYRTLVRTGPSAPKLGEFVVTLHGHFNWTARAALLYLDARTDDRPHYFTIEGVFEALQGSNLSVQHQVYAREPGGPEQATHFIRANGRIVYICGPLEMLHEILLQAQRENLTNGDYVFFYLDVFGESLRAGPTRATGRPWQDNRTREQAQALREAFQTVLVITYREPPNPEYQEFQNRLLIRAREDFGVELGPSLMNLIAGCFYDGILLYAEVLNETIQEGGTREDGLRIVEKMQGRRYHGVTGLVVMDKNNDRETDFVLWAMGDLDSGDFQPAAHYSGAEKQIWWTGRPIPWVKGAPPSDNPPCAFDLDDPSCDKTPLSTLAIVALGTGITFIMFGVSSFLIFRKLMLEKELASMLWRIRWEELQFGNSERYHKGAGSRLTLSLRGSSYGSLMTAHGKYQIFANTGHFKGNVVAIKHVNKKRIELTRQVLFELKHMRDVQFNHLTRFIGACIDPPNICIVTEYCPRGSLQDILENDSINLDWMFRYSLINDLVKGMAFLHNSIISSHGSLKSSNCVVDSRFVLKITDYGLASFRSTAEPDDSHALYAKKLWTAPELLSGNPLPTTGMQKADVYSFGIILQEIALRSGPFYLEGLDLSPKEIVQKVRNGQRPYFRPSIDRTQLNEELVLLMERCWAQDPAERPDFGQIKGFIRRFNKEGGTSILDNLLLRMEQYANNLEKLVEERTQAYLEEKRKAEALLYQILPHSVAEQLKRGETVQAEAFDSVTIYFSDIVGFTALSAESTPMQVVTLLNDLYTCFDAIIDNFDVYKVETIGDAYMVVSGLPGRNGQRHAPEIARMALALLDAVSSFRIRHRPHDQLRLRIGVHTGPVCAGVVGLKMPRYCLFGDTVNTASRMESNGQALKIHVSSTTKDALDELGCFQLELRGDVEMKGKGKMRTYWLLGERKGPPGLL
Parathyroid hormone/parathyroid hormone-related peptide receptor (Homo sapiens), sequence (Q03431 whole entry, looked up): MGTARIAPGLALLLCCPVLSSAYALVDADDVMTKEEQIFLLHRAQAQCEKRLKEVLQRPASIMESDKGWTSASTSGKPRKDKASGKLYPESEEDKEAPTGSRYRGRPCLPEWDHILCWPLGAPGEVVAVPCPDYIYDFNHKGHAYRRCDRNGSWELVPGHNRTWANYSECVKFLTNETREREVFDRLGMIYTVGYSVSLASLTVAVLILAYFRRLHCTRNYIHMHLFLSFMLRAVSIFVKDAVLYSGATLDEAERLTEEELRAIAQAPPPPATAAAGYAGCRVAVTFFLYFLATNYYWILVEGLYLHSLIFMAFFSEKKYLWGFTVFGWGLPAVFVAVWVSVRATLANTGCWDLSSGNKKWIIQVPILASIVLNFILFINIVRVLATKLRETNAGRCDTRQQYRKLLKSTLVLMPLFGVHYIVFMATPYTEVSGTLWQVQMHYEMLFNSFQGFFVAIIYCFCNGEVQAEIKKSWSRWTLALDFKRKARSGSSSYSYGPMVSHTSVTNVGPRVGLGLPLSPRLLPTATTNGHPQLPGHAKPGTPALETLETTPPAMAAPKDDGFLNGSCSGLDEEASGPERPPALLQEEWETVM
Atrial natriuretic peptide receptor 1 (Homo sapiens), sequence (P16066 whole entry, looked up): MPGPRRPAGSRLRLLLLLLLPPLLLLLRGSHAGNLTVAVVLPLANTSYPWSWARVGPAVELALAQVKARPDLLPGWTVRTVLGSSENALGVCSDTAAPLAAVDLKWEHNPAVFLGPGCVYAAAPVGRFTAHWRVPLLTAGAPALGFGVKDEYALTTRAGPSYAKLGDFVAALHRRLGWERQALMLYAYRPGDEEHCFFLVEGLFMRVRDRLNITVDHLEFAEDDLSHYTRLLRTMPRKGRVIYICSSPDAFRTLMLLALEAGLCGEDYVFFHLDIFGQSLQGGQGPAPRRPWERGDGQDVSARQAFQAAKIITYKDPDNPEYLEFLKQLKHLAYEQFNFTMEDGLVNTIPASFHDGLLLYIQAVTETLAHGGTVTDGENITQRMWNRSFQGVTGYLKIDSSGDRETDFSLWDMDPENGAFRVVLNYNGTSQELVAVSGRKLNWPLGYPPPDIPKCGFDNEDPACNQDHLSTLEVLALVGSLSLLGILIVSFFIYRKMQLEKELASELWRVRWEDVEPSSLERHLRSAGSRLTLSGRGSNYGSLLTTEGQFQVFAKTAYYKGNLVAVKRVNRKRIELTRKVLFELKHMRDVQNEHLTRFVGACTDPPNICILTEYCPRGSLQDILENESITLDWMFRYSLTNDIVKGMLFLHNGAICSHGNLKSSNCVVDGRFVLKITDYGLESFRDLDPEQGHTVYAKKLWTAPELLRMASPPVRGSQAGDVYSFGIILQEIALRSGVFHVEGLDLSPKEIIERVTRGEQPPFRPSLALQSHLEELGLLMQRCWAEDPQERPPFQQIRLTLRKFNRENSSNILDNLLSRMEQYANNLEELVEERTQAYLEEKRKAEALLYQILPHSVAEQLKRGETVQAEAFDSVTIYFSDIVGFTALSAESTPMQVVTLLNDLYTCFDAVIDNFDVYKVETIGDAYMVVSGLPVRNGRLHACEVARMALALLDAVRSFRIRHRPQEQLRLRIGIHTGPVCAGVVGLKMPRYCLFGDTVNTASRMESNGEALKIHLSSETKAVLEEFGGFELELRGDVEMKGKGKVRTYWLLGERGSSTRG
T1 sequence (P78324 whole entry, looked up): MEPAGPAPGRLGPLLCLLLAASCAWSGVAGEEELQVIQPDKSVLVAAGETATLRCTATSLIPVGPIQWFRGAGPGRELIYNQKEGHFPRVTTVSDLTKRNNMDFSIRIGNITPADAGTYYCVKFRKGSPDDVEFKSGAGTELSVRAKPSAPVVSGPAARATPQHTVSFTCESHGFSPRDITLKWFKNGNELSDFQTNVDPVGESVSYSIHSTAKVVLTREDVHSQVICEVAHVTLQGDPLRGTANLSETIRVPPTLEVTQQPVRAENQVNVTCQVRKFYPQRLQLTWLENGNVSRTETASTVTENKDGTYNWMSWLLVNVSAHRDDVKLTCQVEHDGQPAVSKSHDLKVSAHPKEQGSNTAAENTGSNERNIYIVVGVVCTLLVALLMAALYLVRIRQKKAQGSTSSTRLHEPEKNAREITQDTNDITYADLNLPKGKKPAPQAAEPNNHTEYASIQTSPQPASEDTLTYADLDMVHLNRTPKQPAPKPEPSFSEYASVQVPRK
T1 sequence (Q08722 whole entry, looked up): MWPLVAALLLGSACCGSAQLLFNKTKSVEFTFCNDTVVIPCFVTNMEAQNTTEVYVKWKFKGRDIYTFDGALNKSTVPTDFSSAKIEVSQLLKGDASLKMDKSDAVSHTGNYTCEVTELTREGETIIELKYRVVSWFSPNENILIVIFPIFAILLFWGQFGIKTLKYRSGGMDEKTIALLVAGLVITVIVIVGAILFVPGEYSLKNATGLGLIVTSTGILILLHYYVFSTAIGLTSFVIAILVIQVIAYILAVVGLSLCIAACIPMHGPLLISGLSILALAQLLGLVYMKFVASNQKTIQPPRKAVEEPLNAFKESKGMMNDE

On to `Cc1[nH]c2ccc(O)cc2c1CCN`, for which the Potency entry in [1], in [2], in [3], in test [5], in test [7] and in [8] was “inactive” throughout. Besides, the Potency result in test [9], in [10], in test [11] and in test [12] was “inactive” each time. The compound was called inactive in [4] and in test [6].

`c1ccc2cc(CC3=NCCN3)ccc2c1`: the Potency result in [1], in test [2], in test [3], in [5], in [7] and in test [8] was “inactive” each time. For the same compound, the Potency entry in test [9], in [10], in test [11] and in test [12] was “inactive” in each case. Besides, the outcome in [4] and in test [6] was inactive.

In the case of `Clc1ccc(N2CC3CCC(C2)N3)nn1`, the Potency result in test [1], in test [2], in test [3], in test [5], in [7] and in [8] was “inactive” in each case. Further, the Potency result in [9], in test [10], in [11] and in [12] was “inactive” throughout. The compound was called inactive in test [4] and in test [6].

Turning to `COc1ccc(OC)c(C(O)C(C)N)c1` (centres undefined), the Potency result in test [1], in [2], in test [3], in [5], in test [7] and in test [8] was “inactive” throughout. In addition, the Potency result in [9], in test [10], in [11] and in [12] was “inactive” each time. Further, the result in [4] and in test [6] was inactive.

As to `C[C@H]1O[C@@H](O[C@H]2C[C@@H](O)[C@]3(CO)C4C(CC[C@]3(O)C2)[C@@]2(O)CC[C@H](C3=CC(=O)OC3)[C@@]2(C)C[C@H]4O)[C@@H](O)[C@@H](O)[C@H]1O` (some centres undefined), the Potency in test [13] is 432 nM (active).

Turning to `C[N+](C)(C)CCOC(=O)CBr`, the Potency entry in test [1], in [2], in test [3], in test [5], in test [7] and in test [8] was “inactive” throughout. For the same compound, the Potency entry in test [9], in test [10], in test [11] and in [12] was “inactive” throughout. Further, the compound was called inactive in test [4] and in test [6].

`O=C1CC[C@@]2(O)C3Cc4ccc(O)c5c4C2(CCN3CC2CC2)[C@H]1O5` (some centres undefined): the Potency entry in test [1], in test [2], in test [3], in [5], in test [7] and in test [8] was “inactive” throughout. Moreover, the Potency result in test [9], in test [10], in test [11] and in [12] was “inactive” throughout. Also, the outcome in test [4] and in [6] was inactive.

Regarding `CCN1C[C@]2(COC)[C@H](O)C[C@H](OC)[C@@]34[C@@H]5C[C@@]6(O)[C@H](OC(=O)c7ccccc7)[C@@H]5[C@@](OC(C)=O)([C@@H]([C@H](OC)[C@H]23)[C@@H]14)[C@@H](O)[C@@H]6OC`, the Potency entry in test [13] was “inactive”.

Take `Cc1cc([C@@H]2CCCN2C)on1`: the Potency result in test [1], in test [2], in [3], in test [5], in [7] and in [8] was “inactive” each time. In addition, the Potency entry in [9], in [10], in [11] and in [12] was “inactive” in each case. The outcome in [4] and in [6] was inactive.

On to `CO[C@@H]1[C@H](O)[C@@H](O[C@@H]2C[C@H]3CC[C@@H]4C(CC[C@]5(C)[C@@H](C6=CC(=O)OC6)CC[C@]45O)[C@@]3(C)[C@H](O)C2)O[C@H](C)[C@@H]1O[C@@H]1O[C@H](CO)[C@@H](O)[C@H](O)[C@H]1O` (some centres undefined), for which, in test [13], the Potency is 385 nM (active).

With `CP(=O)(O)C1=CCNCC1`, the Potency entry in test [1], in [2], in test [3], in test [5], in test [7] and in test [8] was “inactive” throughout. For the same compound, the Potency result in test [9], in test [10], in test [11] and in test [12] was “inactive” each time. For the same compound, the call in [4] and in [6] was inactive.
